Screen size: about 53,000 compounds; about 900 (1.7%) showed an effect of 50% or more. For the sample, strong results were picked, then their nearest neighbours and some compounds at random.
tested on: Mycobacterium tuberculosis; assay: Cornell - Phenotypic assay to identify agents that inhibit growth of Mycobacterium tuberculosis; type: functional; parameters: scale not given: direction of the effect not stated beside the values; settings: 10 mM as filed; unlikely as a test dose

Row | Compound | Percent Effect
1 | CC(C)C(NC(=O)c1ccc(N2CCOCC2)nc1)c1cccs1 (configuration not stated) | 5.892%
2 | CCN(C)C(=O)c1cc(-c2ccn(C(C)C)n2)n2ccccc12 | 68.36%
3 | CNC(=O)C1Cn2ccnc2C2(CCN(C(=O)NC3CCCC3)CC2)O1 (configuration not stated) | 14.23%
4 | CN(C)C(=O)[C@@H]1CCO[C@@H]2CCN(Cc3ccccc3)C[C@@H]21.O=C(O)C(F)(F)F | 104.8%
5 | CNC(=O)c1cn[nH]c1C1CCN(Cc2cn(C)nc2C)C1 (configuration not stated) | -22.18%
6 | COc1ccc(C2CN(c3nc(C)cc(C)n3)CCN2C(C)=O)cc1 (configuration not stated) | 37.66%
7 | CCn1cc(NC(=O)NC(CO)Cc2c[nH]c3ccccc23)cn1 (configuration not stated) | -8.114%
8 | Cc1cnn(CCNCc2ccc(OCc3csc(C)n3)cc2)c1 | 22%
9 | CN(C)[C@@H]1CN(Cc2ccccn2)C[C@H]1c1cn(C)c2ccccc12.Cl | 54.37%
10 | COC(=O)c1cccc(CN(C)C(C)c2ccccn2)c1 (configuration not stated) | 21.51%
11 | O=C(NCCc1cc(N2CCOCC2)nc(NC2CC2)n1)C1CC1 | 33.35%
12 | COc1ccccc1C1Cn2c(C)cnc2CN1Cc1ccc(C)nc1 (configuration not stated) | -10.88%
13 | COc1ccccc1CNc1ncc(-c2cc(C)no2)c(C(C)C)n1 | 6.538%
14 | Cc1cc2nccc(C3CCN(C(=O)c4ccccc4F)CC3)n2n1 | 6.226%
15 | CC(=O)N1CCCC(c2ccc(C(=O)NC3CCCC3)cn2)C1 (configuration not stated) | -27.02%
16 | CCOc1ccccc1-c1cc(N)[nH]n1.Cl | 108.1%
17 | Cc1ccccc1CN1CCC(NCC2CNc3ccnn3C2)CC1 (configuration not stated) | 54.71%
18 | O=C(O)C(F)(F)F.O=C(c1c[nH]cn1)N1CCOCC2(C1)CN(c1ccccc1)C(=O)CO2 (configuration not stated) | 29.26%
19 | Cl.NC(Cc1nc(-c2ccccc2)no1)c1ccccc1 (configuration not stated) | 19.6%
20 | CCn1cc(CN2C[C@@H]3CCCN3C[C@H]2CCSC)c(C)n1 | -15.91%
21 | CCOC(=O)CNC(=O)c1scnc1C | 8.54%
22 | O=C(O)[C@@H]1CN(C(=O)CCCc2ccc(F)cc2)C[C@H]1C1CC1 | -11.2%
23 | COc1cccc([C@@H]2N[C@H](c3nccs3)Cc3ccsc32)c1OC | 50.54%

Row | Compound | Percent Effect
24 | CCN(CC)c1ccc(NC(=O)NC(C)Cn2cccn2)cn1 (configuration not stated) | -29.36%
25 | CCCNC(=O)NC(=O)CNC(C)(C)c1ccc2c(c1)OCCO2 | 101.9%
26 | N#Cc1ccc(C(=O)O)nc1/C=C/c1cccc(F)c1 | 2.587%
27 | OC(COCc1ccco1)CN1CCC(Cn2cccn2)CC1 (configuration not stated) | -18.82%
28 | O=C(c1ccccn1)N1CCC(Oc2ncccc2Cl)CC1 | 37.07%
29 | Cc1nc([C@@H]2C[C@@H]3CCN(C(=O)Cc4cccc(F)c4)C[C@H]3O2)no1 | 16.61%
30 | CCN1CCN(C(=O)c2cc(-c3ccc(C)o3)n[nH]2)[C@H]2CS(=O)(=O)C[C@H]21 | -0.2092%
31 | CCCc1cc(=O)[nH]c(-n2nc(C3CC3)cc2N)n1 | 107.6%
32 | O=C(NCCNC(=O)c1scnc1Cl)c1ccccc1Cl | 2.223%
33 | Cc1ccc([C@]2(O)CC[C@H]3CN(Cc4cccc(Cl)c4Cl)C[C@H]32)nc1.O=C(O)CC(O)(CC(=O)O)C(=O)O | 69.29%
34 | Cc1ccc(-c2noc(C3CCN3C(=O)c3cc[nH]n3)n2)s1 (configuration not stated) | 52.32%
35 | O=C(O)C(F)(F)F.O=C(O)C(F)(F)F.c1cnc(N2CC3(CCN(Cc4cccnc4)C3)C2)nc1 | -25.95%
36 | COC1CCCN(C2CCN(c3cccc(-c4csc(C)n4)c3)CC2)C1 (configuration not stated) | -0.3551%
37 | CC(Cn1cncc1-c1cnn(C2CCCCC2)c1)N1CCCCC1.Cl (configuration not stated) | -3.197%
38 | Cc1ccc(-c2nc(CC(=O)NCC3CCOC3)cs2)o1 (configuration not stated) | 19.26%
39 | COCCNC(=O)CSCc1nc(O)c2cc(C(C)C)sc2n1 | -18.87%
40 | CC(=O)N1CCN(c2cc(C)ncn2)CC(CO)C1 (configuration not stated) | 21.65%
41 | O=C(CCn1ccc2ccc(Cl)cc21)NCc1ccc(C(=O)O)cc1 | 28.36%
42 | CCn1cc(CN2CCC(c3ncc(Cl)cc3S(C)(=O)=O)CC2)c(C)n1 | 37.62%
43 | COCCN1CCC2(CCN(Cc3ccc(OC)cc3)CC2)C1=O.O=C(O)C(F)(F)F | -13.5%
44 | Oc1ccc(Cl)cc1CNCc1ccccc1C(F)(F)F | 6.779%
45 | CCn1cc2c(n1)CN(Cc1ccc(F)cc1)CC2COCC1CC1.O=C(O)C(F)(F)F (configuration not stated) | 11.94%
46 | O=C(c1cc(COc2ccc3c(c2)OCO3)[nH]n1)N1CCOCC1 | 35.93%

Row | Compound | Percent Effect
47 | O=C(c1cc(C2CC2)on1)N1C[C@H]2CC[C@](O)(c3ccc(F)cc3)[C@H]2C1 | 6.085%
48 | CCCc1cncnc1N1CCC(NCc2ccc(O)cc2)CC1 | 28.01%
49 | Cc1nc(CCNC2CCN(Cc3ccccc3)C2)sc1C (configuration not stated) | 2.096%
50 | COc1cccc(-c2noc3c2CN(c2ncnc4c2CCC4)CC3)c1 | 35.28%
51 | CN(Cc1ccc(CCC(C)(C)O)cc1)CC1(CO)CC1 | 3.977%
52 | O=C(c1cc(C2CC2)[nH]n1)N1CCN(Cc2ccccc2)CC1 | 7.865%
53 | Cc1cc(C)n(C2CCN(Cc3nc4ccccc4n3C)CC2)n1 | 18.24%
54 | Cc1nn(CC(C)C)c(N(C)C)c1CNCc1ccccc1CO | 17.46%
55 | CC(C)N(C(=O)CCc1ccco1)C1CCOCC1 | 2.754%
56 | Cc1ccc(-c2noc(C3CCN3C(=O)c3c(C)noc3C)n2)s1 (configuration not stated) | 48.41%
57 | CCCc1cc(=O)[nH]c(-c2cccc(CN3CCCCCC3)c2)n1 | 11.6%
58 | Cc1nn(C)c(Cl)c1C1CCCN1C(=O)c1cnc[nH]1 (configuration not stated) | 8.572%
59 | Cc1cnn(C2CN(Cc3nc(C(C)(C)C)no3)C2)c1 | -9.455%
60 | CCc1c(C)nc(SCc2ccccn2)[nH]c1=O | 11.8%
61 | CC(=O)N1CCN(c2cc(CCNC(=O)C(C)C)nc(C3CC3)n2)CC1 | -12.23%
62 | CCCc1noc(CN2CCCC2c2ccsc2)n1 (configuration not stated) | 52.86%
63 | CNc1nc(C(=O)NCc2cccnc2N(C)C2CCCCC2)cs1 | 51.53%
64 | CCN(CC1CCCN(CCc2cccc(OC)c2)C1)C(=O)CCSC (configuration not stated) | -29.92%
65 | O=C(c1cc(C2CC2)[nH]n1)N1CCN(Cc2ccncc2)CC1 | 8.467%
66 | CS(=O)(=O)N1CCCC(c2cccc(-c3ccccc3F)n2)C1 (configuration not stated) | 29.33%
67 | Cc1nccc(-c2cccc(NCC(=O)N3CCNC(=O)C3)c2)n1 | 4.567%

— ChEMBL document CHEMBL3988442, “University of Dundee, Small-Polar-MMV Screening Library” (2021)
